Screening results (PubChem BioAssay)
Sampled rows, rich in hits. Any-hit rate of the full collection: about 2.6%.
Cruzain inh noDet: inhibitors of Trypanosoma cruzi cruzain without detergent; hit rate 2.3% among 200,000; purified cruzain, Z-FR-AMC fluorescence, no detergent; P25779; Potency, µM, without a hit: max response, negative = inhibition, actives largely listed as inhibitors;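 further: plate controls were enzyme without inhibitor for no effect and buffer without enzyme for full effect; nearly all actives have a fitted effect of over 40% in size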
Target sequence (P25779 123-467 limits assumed): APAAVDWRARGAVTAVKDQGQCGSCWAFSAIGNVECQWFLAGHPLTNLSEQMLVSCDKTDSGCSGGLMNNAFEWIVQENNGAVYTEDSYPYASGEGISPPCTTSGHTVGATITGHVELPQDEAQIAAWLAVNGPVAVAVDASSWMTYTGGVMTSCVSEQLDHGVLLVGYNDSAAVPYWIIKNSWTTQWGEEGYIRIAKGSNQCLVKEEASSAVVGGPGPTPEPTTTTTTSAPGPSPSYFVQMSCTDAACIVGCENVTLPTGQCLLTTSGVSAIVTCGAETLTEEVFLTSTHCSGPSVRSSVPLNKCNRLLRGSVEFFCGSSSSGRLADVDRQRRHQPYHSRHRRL
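Detergent-free condition (0.00005% Triton X-100) in acetate buffer pH 5.5 with DTT. 1.5 nM enzyme and compound were pre-mixed 15 min, then 2 uM Z-FR-AMC substrate added; reaction progress from fluorescence change between first and third reads (60 s).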
Cruzain inh Det: cruzain (T. cruzi) inhibition with detergent; P25779; purified cruzain, Z-FR-AMC fluorescence, 0.01% Triton; hit rate 0.43% among 200,000; Potency, µM, for inactives: max response, negative = inhibition, most hits filed as inhibitors;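 further: plate controls were neutral wells for no effect and buffer without enzyme for full effect; nearly all actives have a fitted effect of over 40% in size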
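Detergent-containing run (0.01% Triton X-100) in acetate buffer pH 5.5 with 5 mM DTT: enzyme at 1.5 nM final, 15 min compound preincubation at room temperature, then 2 uM Z-FR-AMC substrate. Activity taken as 60 s fluorescence increase at 360/450 nm.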
* = called active by the depositor; ? = inconclusive; ! = not confirmed by another sample. The call rests on the fitted dose curve; in most records, active means well fitted curve in the direction sought with a large enough effect; inconclusive means small, poorly fitted or top-dose-only effect, or another doubt; inactive means no such curve, though single readings can be large; an effect the other way counts as inactive or inconclusive. Potency means the concentration at half of the fitted maximal effect.

SMILES	Cruzain inh noDet	Cruzain inh Det
O=c1oc(-c2cccs2)nc2sc3c(c12)CCCC3	?	3.4%
NC(N)=Nc1nc(CSCC/C(N)=N/S(N)(=O)=O)cs1	10µM*!	-14.1%
CCn1c(SCC(=O)Nc2oc(-c3ccccc3)c(-c3ccccc3)c2C#N)nnc1-c1cc(OC)cc(OC)c1	7.94µM*	4.7%
O=C(N/N=C/C=C/c1ccccc1)c1ccncc1	3.3%	-9.6%
COc1ccccc1Nc1nc(-c2sc(NC(=O)c3cccc(Cl)c3)nc2C)cs1	7.94µM*	10.6%
O=c1oc2ccc(Cl)cc2cc1-c1nnc(Nc2cccc(C(F)(F)F)c2)s1	5.01µM*	-0.8%
NNc1nnc(-c2ccccc2)c(-c2ccccc2)n1	-14.7%	-1.5%
O=C(NCCC1=CCCCC1)C1CCN(S(=O)(=O)c2cccc3nsnc23)CC1	25.1µM*	-0.5%
Cc1cc(=O)oc2c(OS(C)(=O)=O)c(OS(C)(=O)=O)ccc12	6.3%	2.8%
FC(F)(F)c1ccc(C2[C@H]3CN(Cc4ccc(-c5ccccc5)cc4)[C@H](c4ccccc4)C34CC2(c2ccccc2)C4)cc1 (stereo partly specified)	12.6µM*	3.0%
COc1ccc(CNC(=O)c2ccc3c(c2)NC(=O)C(CS(=O)(=O)Cc2ccccc2Cl)N3)cc1 (stereo unspecified)	5.1%	-0.9%
COc1cc(Cl)c(C)cc1NC(=O)CN1c2ccccc2S(=O)(=O)c2ccccc21	25.1µM*	-5.5%
CCOC(=O)c1cc(S(=O)(=O)N2CCN(c3ccc(C(C)=O)cc3)CC2)[nH]n1	-5.1%	0.2%
c1ccc(C2Oc3ccccc3C3CC(c4cccs4)=NN32)cc1 (stereo unspecified)	-3.3%	-13.2%
COc1ccc(/C=C/C(=O)Oc2cccc(/C=N/NC(=O)COc3c(C)cccc3C)c2)cc1	15.8µM*	6.9%
COc1ccc(N(Cc2cccs2)C(=O)c2ccccc2C)cc1	-8.6%	-6.5%
CCOc1ccc(CCNC(=O)c2cc3cccc4c3n2CCS4)cc1	-29.5%	-10.4%
CCOc1ccc(C(=O)NCC(=O)OCC(=O)Nc2ccccc2OCC)cc1	-6.5%	-25.9%
O=C(OCN1C(=O)c2ccccc2C1=O)C1CCCCC1	-26.2%	-1.4%
CCOC(=O)c1cccc(P(C)(C)=O)c1	-0.8%	-0.5%
N#Cc1nc(-c2ccc(COc3ccc(Cl)cc3)o2)oc1N1CCC(C(N)=O)CC1	?	-8.0%
CC(=O)NCCNc1nc(-c2ccccc2CN(C)C)nc2ccccc12	-6.3%	2.4%
Cc1cc(=O)cc2oc3cc(N)c(-c4c(C)cc(O)cc4O)c(C)c3nc1-2	-4.8%	-4.6%
COc1ccccc1[C@H]1C(c2cccc(C)c2)=NN(c2ccccc2)[C@@H]1CO	17.8µM*	3.0%
N#Cc1c(-c2ccc(C(F)(F)F)cc2)cc(-c2ccccc2)[nH]c1=S	-14.8%	2.8%
SMILES	Cruzain inh noDet	Cruzain inh Det
Cn1cc(/C=C2/SC(=O)N(c3ccccc3)C2=O)c2ccccc21	?	1.0%
CC(C)Cn1c(=O)c2ccccc2n2c(CCC(=O)NCc3ccc(Cl)cc3)nnc12	-7.3%	-0.7%
Cc1cc(F)ccc1NC(=O)CCSc1nc(-c2ccco2)cc(C(F)(F)F)n1	0.0%	-4.3%
O=c1c2ccccc2c(C=Nc2ccc(S(=O)(=O)N3CCCCC3)cc2)c(O)n1-c1ccc(Cl)cn1	7.94µM*	4.0%
O=C(CSc1nc2ccccc2nc1Cc1ccccc1)Nc1ccc2c(c1)OCO2	-16.9%	3.7%
Oc1c(C=C2N=c3ccccc3=N2)sc(=S)n1C1CCCCC1	12.6µM*!	-3.8%
Cc1ccc(Cc2nc3ccccc3nc2SCC(=O)NCc2ccccc2Cl)cc1	-18.5%	1.5%
COc1ccc2nc(N3C(=O)/C(=C/c4ccccc4)NC3=S)sc2c1	12.6µM*	-0.6%
CCOc1cc(/C=C2\C(=O)N(c3nc(-c4ccc(Br)cc4)cs3)N=C2c2ccccc2)ccc1O	3.16µM*	?
CSCCC(NC(=O)c1ccc(Cl)cc1)C(=O)OCC(=O)Nc1cc(Cl)ccc1C#N (stereo unspecified)	-28.7%	25.1µM*
COc1ccc(NC(=O)NN(C(=O)c2ccccc2)C(C)(C)C)cc1	5.7%	-0.4%
NCCP(=O)(O)O	4.3%	1.3%
COc1cccc(N2CCN(C(=O)Cn3ncc4c3-c3ccccc3OC4)CC2)c1	?	-1.5%
O=C(O)c1ccc2cc(-c3ccc(O)c(C45CC6CC(CC(C6)C4)C5)c3)ccc2c1	-14.4%	?
COc1ccc(C2=Nn3c(nnc3-c3ccccc3)SC2)cc1OC	-2.3%	7.0%
CC(=O)c1cc(-c2ccc(F)cc2)n(CCC(=O)NCc2ccc(C)cc2)c1C	22.1%	-2.8%
CC(C)(C)c1ccc(C(=O)Nc2ccc(C=C(C#N)C#N)cc2)cc1	31.6µM*	-5.7%
CN1CCN(c2ncc3nc(-c4cccs4)c(=O)n(C[C@H]4CCCO4)c3n2)CC1	14.2%	-11.6%
CCOC(=O)c1c(/N=C/c2c(O)n(-c3ccccc3F)c(=S)[nH]c2=O)sc2c1CCCC2	15.8µM*	-10.5%
CCCOc1ccc(C(=O)Nc2cc3nn(-c4ccc(CC)cc4)nc3cc2C)cc1	-14.2%	-0.6%
Cn1nc(-c2ccccc2)c(COC(=O)c2cccc(Cl)c2)c1S(=O)(=O)c1ccccc1	25.1µM*	2.0%
Cc1ccc2ncc(C(=O)c3ccc(C)c(C)c3)c(S(=O)(=O)c3ccccc3)c2c1	-21.4%	-5.3%
CCc1nnc(NC(=O)CN2CCN(c3nc(-c4ccccc4)cs3)CC2)s1	?	-3.3%
COc1ccc(C(=N/O)/C(=N/O)c2ccc(OC)cc2)cc1	-5.2%	-2.6%
O=C(O)/C(=C\c1ccccc1)Cc1ccccc1	-0.1%	5.5%
SMILES	Cruzain inh noDet	Cruzain inh Det
Oc1oc(-c2ccccc2)nc1C=Nc1ccccc1	-9.5%	-9.6%
CC(=O)c1cccc(NC(=O)CSc2nnc3ccc(-c4ccc(Br)cc4)nn23)c1	2.2%	0.6%
Cc1ccc(NC(=O)c2cc(-c3ccc(C)o3)nc3ccccc23)cc1	-19.6%	-0.2%
CCOC(=O)c1c(C)[nH]c(C(=O)COC(=O)[C@H](C)NC(=O)c2ccccc2Cl)c1C	-0.8%	-27.2%
CCCn1c2ccc(C)cc2c2nnc(SCCN3CCCCC3)nc21	?	14.1µM*
CC(C)(C)c1ccc(C(=O)Nc2nnc(Cc3c[nH]c4ccccc34)s2)cc1	?	5.5%
COC(=O)c1ccc2c(c1)c(C#Cc1ccccc1)c(-c1ccccc1)n2C	17.8µM*	-3.0%
Cc1nc2cncnc2n(C2CC2)c1=O	5.3%	3.8%
Cc1ccc(-c2nnc(Nc3ccc(Cl)c(Cl)c3)c3ccccc23)cc1S(=O)(=O)NCCO	14.9%	-2.3%
O=[N+]([O-])c1cc(S(=O)(=O)C(F)(F)F)ccc1Sc1nc2ccccc2s1	25.1µM*	-6.7%
Cc1ccc(C(=O)COC(=O)c2cc(-c3ccccc3)nc3ccccc23)cc1C	-4.5%	-2.3%
CC(C)(C)c1cc[n+](/C(C(=S)NC2CC2)=C(/[O-])c2ccc(Cl)s2)cc1	-5.1%	-10.1%
